Measurements reported in PubChem BioAssay (NCI).
The panel holds about 79,000 compounds, 15% with a hit somewhere; the sample as a whole holds those more often. Activity calls are given as the source filed them. Rule as the data show it: active = growth inhibition above about 70%; inactive = the rest.

Key:
[1] = NCI Yeast Anticancer Drug Screen. Data for the rad50 strain (AID 155);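 also: 0% = growth of vehicle-only cultures of the same strain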; details: S. cerevisiae rad50 strain growth inhibition, active compounds read high
How it was run: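 Readout: growth inhibition relative to vehicle-treated cultures. Compound exposure was carried out in a genetically defined yeast strain deficient in DNA damage repair.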

[2] = NCI Yeast Anticancer Drug Screen. Data for the mec2-1 strain (AID 157); details: S. cerevisiae mec2-1 strain, active compounds read high
How it was run: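 mec2-1 yeast strain, carrying an alteration in DNA damage repair or cell cycle control, was exposed to compounds; growth inhibition was measured relative to vehicle-treated controls.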

[3] = NCI Yeast Anticancer Drug Screen. Data for the sgs1 mgt1 strain (AID 161);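 also: 0% = growth of cultures given vehicle only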; details: S. cerevisiae sgs1 mgt1 strain, active compounds read high
How it was run: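 This yeast growth screen uses a strain with defined DNA-repair lesions; compound-treated growth is compared with vehicle-treated growth.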

[4] = NCI Yeast Anticancer Drug Screen. Data for the cln2 rad14 strain (AID 165);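 also: 0% = growth equal to vehicle treated cultures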; details: S. cerevisiae cln2 rad14 strain, active compounds read high
How it was run: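 Yeast carrying cln2 and rad14 alterations (cell cycle control and DNA damage repair) were exposed to compounds. Growth inhibition was measured against vehicle-treated controls.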

[5] = NCI Yeast Anticancer Drug Screen. Data for the bub3 strain (AID 167); details: S. cerevisiae bub3 mutant strain, active compounds read high
How it was run: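 Readout: yeast growth inhibition, expressed relative to vehicle-only wells. The test organism is a mutant strain from a panel with lesions in DNA repair or checkpoint genes.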

[6] = NCI Yeast Anticancer Drug Screen. Data for the mlh1 rad18 strain (AID 175); details: S. cerevisiae mlh1 rad18 strain growth inhibition, active compounds read high
How it was run: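 Growth inhibition of the yeast strain was measured after compound exposure and expressed relative to vehicle-treated controls. The strain carries defined defects in DNA damage repair.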

[7] = at 5.0 µM (retest, dose inferred, filed as 0.5)
[8] = at 50.0 µM (retest, dose inferred, filed as 5.0)

Measured: growth inhibition

C=C1CC2(OC1=O)C(=O)N(C)c1ccccc12 (stereo not given)
active: [1]; at 50.0 µM 84.5% | [2]; at 50.0 µM 87.5% | [3]; at 50.0 µM 82.6% | [5]; [8] 73% | [5]; at 50.0 µM 88.2% | [6]; [8] 71% | [6]; at 50.0 µM 91.7%
inactive: [1]; [7] -118% | [1]; [8] 63% | [2]; [7] -31% | [2]; [8] 52% | [3]; [7] -38% | [3]; [8] 67% | [4]; [7] -49% | [4]; [8] 22% | [4]; at 50.0 µM 15% | [5]; [7] -47% | [6]; [7] -111%

C=CCN1CCC(OC(=O)C(O)(C#CC)C2CCCC2)CC1 (stereo not given)
active: [1]; [8] 72% | [3]; [8] 71% | [3]; at 50.0 µM 71.9% | [4]; [8] 76% | [5]; [8] 78%
inactive: [1]; [7] 40% | [1]; at 50.0 µM 68.9% | [2]; [7] 31% | [2]; [8] 62% | [2]; at 50.0 µM 50.9% | [3]; [7] 40% | [4]; [7] 35% | [4]; at 50.0 µM 58.6% | [5]; [7] 21% | [5]; at 50.0 µM 61.8% | [6]; [7] 17% | [6]; [8] 66% | [6]; at 50.0 µM 64%

CC12CCC(O)CC1CCC1C2CCC2(C)C(NC(=O)N(CCCl)N=O)CCC12 (stereo not given)
inactive: [1]; [7] 6% | [2]; [7] 2% | [3]; [7] -205% | [4]; [7] -1% | [4]; [8] 35% | [4]; at 50.0 µM 65.8% | [5]; [7] -7% | [5]; [8] 63% | [5]; at 50.0 µM 56.8% | [6]; [7] 46%
active: [1]; [8] 74% | [1]; at 50.0 µM 91.3% | [2]; [8] 78% | [2]; at 50.0 µM 80.5% | [3]; [8] 84% | [3]; at 50.0 µM 92.9% | [6]; [8] 94% | [6]; at 50.0 µM 94.5%

O=S(=O)(Nc1ccccc1C(F)(F)F)c1ccc(F)cc1
active: [1]; at 50.0 µM 80.6% | [6]; [8] 83% | [6]; at 50.0 µM 80.2%
inactive: [1]; [7] -23% | [1]; [8] 49% | [2]; [7] 6% | [2]; [8] 59% | [2]; at 50.0 µM 46.5% | [3]; [7] -11% | [3]; [8] 43% | [3]; at 50.0 µM 56.4% | [4]; [7] -21% | [4]; [8] 69% | [4]; at 50.0 µM 33.4% | [5]; [7] -16% | [5]; [8] 61% | [5]; at 50.0 µM 35.4% | [6]; [7] -13%

O=C(N/C(=C\c1ccc([N+](=O)[O-])cc1)c1nc2ccccc2s1)c1ccccc1
inactive: [1]; [7] 3% | [1]; at 50.0 µM 24.8% | [2]; [7] 1% | [2]; [8] 69% | [3]; [7] -1% | [3]; at 50.0 µM 54.4% | [4]; [7] -2% | [4]; [8] 25% | [4]; at 50.0 µM 20% | [5]; [7] 4% | [6]; [7] 2% | [6]; [8] 55%
active: [1]; [8] 73% | [2]; at 50.0 µM 76.2% | [3]; [8] 72% | [5]; [8] 83% | [5]; at 50.0 µM 80.3% | [6]; at 50.0 µM 72.5%

CC(C)=CCC/C(C)=C/CCC1(C)C=Cc2c(c3ccccc3oc2=O)O1 (stereo not given)
inactive: [1]; [7] 28% | [1]; [8] 3% | [1]; at 50.0 µM 20.1% | [2]; [7] 25% | [2]; [8] 15% | [2]; at 50.0 µM 15.2% | [3]; [7] 51% | [3]; [8] 36% | [3]; at 50.0 µM 57.6% | [4]; [7] 37% | [4]; [8] 25% | [4]; at 50.0 µM 52.3% | [5]; [7] 53% | [5]; [8] 28% | [5]; at 50.0 µM 23.1% | [6]; [7] 25% | [6]; [8] 16%
active: [6]; at 50.0 µM 76.5%

C/C(=N\N(C)C(=S)Nc1ccccc1)c1ccccn1
active: [1]; at 50.0 µM 93.5% | [3]; at 50.0 µM 71.7% | [5]; at 50.0 µM 82%
inactive: [1]; [7] -2% | [1]; [8] 11% | [2]; [7] -4% | [2]; [8] 9% | [2]; at 50.0 µM 63.2% | [3]; [7] -6% | [3]; [8] 22% | [4]; [7] -5% | [4]; [8] -18% | [4]; at 50.0 µM 54.9% | [5]; [7] -12% | [5]; [8] 36% | [6]; [7] -10% | [6]; [8] 65% | [6]; at 50.0 µM 61.8%

Cc1ccc(/C=N/NC(N)=S)cc1C
inactive: [1]; [7] -6% | [1]; [8] 18% | [1]; at 50.0 µM 45.1% | [2]; [7] -4% | [2]; [8] 3% | [2]; at 50.0 µM 10.8% | [3]; [7] -5% | [3]; [8] 9% | [3]; at 50.0 µM 61.7% | [4]; [7] -12% | [4]; [8] -13% | [4]; at 50.0 µM -11.1% | [5]; [7] -4% | [5]; [8] -2% | [5]; at 50.0 µM 34.8% | [6]; [7] -6% | [6]; [8] 7% | [6]; at 50.0 µM 65.6%

CN1CCN(CCCCN2c3ccccc3Sc3ccc(C(=O)c4ccccc4)cc32)CC1
active: [1]; at 50.0 µM 75.6% | [3]; at 50.0 µM 87.2%
inactive: [1]; [7] 25% | [1]; [8] 27% | [2]; [7] 26% | [2]; [8] 34% | [2]; at 50.0 µM 22.8% | [3]; [7] 27% | [3]; [8] 2% | [4]; [7] 30% | [4]; [8] 18% | [4]; at 50.0 µM -9.8% | [5]; [7] 36% | [5]; [8] 25% | [5]; at 50.0 µM 22% | [6]; [7] 32% | [6]; [8] 37% | [6]; at 50.0 µM 60.2%

CC12C=CC(=O)C=C1CCC1C3CCC(O)(C(=O)CO)C3(C)CC(O)C12F (stereo not given)
active: [4]; at 50.0 µM 72.8% | [5]; [8] 82% | [6]; [8] 79%
inactive: [1]; [7] 2% | [1]; [8] 63% | [1]; at 50.0 µM 11.4% | [2]; [7] 4% | [2]; [8] 65% | [2]; at 50.0 µM 25.6% | [3]; [7] 3% | [3]; [8] 54% | [3]; at 50.0 µM 7.65% | [4]; [7] 6% | [4]; [8] 35% | [5]; [7] 6% | [5]; at 50.0 µM 0.6% | [6]; [7] 4% | [6]; at 50.0 µM 2.15%
